# Laboratory results: PubChem BioAssay (NCATS)
# Records with an inconclusive call do not appear. Entries that show only a call come without a potency. Active and inactive are the calls of the source. The call rests on the fitted dose curve; in most records, active means well fitted cell-killing curve with a large enough effect; inconclusive means small, poorly fitted or top-dose-only effect; inactive means flat fitted curve, though single readings scatter.
# Experiment: qHTS of pediatric cancer cell lines to identify multiple opportunities for drug repurposing: Primary screen for Rh18 cells (AID 1347102); further: nearly all actives have a fitted effect of over 65% in size
# Conditions: Rh18 rhabdomyosarcoma viability, CellTiter-Glo luminescence, 48 h; series mostly up to 46 µM
# Text: Drug repurposing or repositioning has been offered as a strategy for drug development in oncology programs. This approach has special potential for childhood cancers and other rare or orphan diseases, where the expected return on new drug development has been a disincentive to pharmaceuticals.
# In this project we exploit the poly-pharmacology of drugs to discover new indications via phenotypic screening of a panel of 19 well-characterized cell lines derived from solid tumors seen in children and adolescents. The goal is to identify approved drugs with previously unrecognized anticancer properties that has the potential to reveal new mechanisms and biological processes involved in carcinogenesis or drug resistance. We employed a titration-based paradigm (quantitative high-throughput screening or qHTS), where all compounds were tested at multiple concentrations for their effect on cell viability. Concentration-response curves (CRCs) were derived directly from the primary screen, and both potency and efficacy values were used to identify compounds with robust bioactivity profiles. We screened the NIH Chemical Genomics Center (NCGC) Pharmaceutical Collection (NPC) and Mechanism Interrogation Plate (MIPE) small molecule collections of approved and investigational compounds against these cell lines; and measured metabolically active cells after 48 hours of compound treatment as a proxy for cell viability.
# Assay Submitter: Nathalia J. Martinez, National Center for Advancing Translational Sciences, National Institutes of Health, Rockville, MD, USA; email: natalia.martinez@nih.gov
# [1] Shen, M et al. Quantitative high-throughput phenotypic screening of pediatric cancer cell lines identifies multiple opportunities for drug repurposing. Oncotarget 2017 Dec 19;9(4):4758-4772. PMID 29435139.
# The cells were obtained from University of North Carolina (UNC), Pediatric Preclinical Testing Program (PPT), and Coriell Institute (CI).
# qHTS cell viability assay:
# Cells were assayed in growth media at a density of 500-1,000 cells/well. Five microliters of cells were dispensed into 1,536-well, white, solid-bottom, TC-treated plates (Greiner Bio One) using a multidrop dispenser and incubated at 37 degrees C, 5% CO2, under a humidified atmosphere for 5 hours. Twenty-three nanoliters of compounds and controls (neutral control DMSO or positive control bortezomib at final concentration of 2.3 µM) were subsequently transferred by Kalypsys pintool. For primary screens, the MIPE collection was tested at 11-point dilutions (final concentrations range from 0.78 nM to 46 µM) and the NPC collection at 8-point dilutions (final concentrations range from 0.59 nM to 46 µM). Compounds tested in follow-up screens were assayed at 11-point dilutions. Cells were incubated for 48 hours, followed by addition of 3 µL of CellTiter-Glo (Promega). After a 15 min incubation at room temperature, samples were analyzed for luminescence intensity using a ViewLux High-throughput CCD imager equipped with clear filters.
# Potency means the concentration at half of the fitted maximal effect.
row,SMILES,Potency
1,CC(=O)[C@H]1CC[C@H]2[C@@H]3C=CC4=CC(=O)CC[C@@]4(C)[C@@H]3CC[C@]12C,inactive
2,CCCCOCCOC(=O)c1cccnc1,inactive
3,N[C@@H](Cc1cc(I)c(O)c(I)c1)C(=O)O,inactive
4,CC(C)C(=O)Nc1cccc(C(F)(F)F)c1,inactive
5,C[C@H]1C[C@@H]2[C@H]([C@@H](O)C[C@@]3(C)[C@H]2CC[C@]3(O)C(=O)CO)[C@@]2(C)C=CC(=O)C=C12,inactive
6,OC1(c2ccccc2)CCNCC1,inactive
7,CCCC(=O)O[C@]1(C(=O)CCl)[C@@H](C)C[C@H]2[C@@H]3CCC4=CC(=O)C=C[C@]4(C)[C@@]3(F)C(=O)C[C@@]21C,inactive
8,Cc1sccc1Br,inactive
9,CCN(CC)C(=O)C1CN2CCc3cc(OC)c(OC)cc3C2CC1OC(C)=O (stereo not given),inactive
10,CCc1cc(S(=O)(=O)O)c2cc(C(C)C)cccc1-2,inactive
11,CC(C)=CCNc1ncnc2c1ncn2[C@@H]1O[C@H](CO)[C@@H](O)[C@H]1O,2660 nM (active)
12,CC(C(=O)O)c1ccc(/C=C2\CCCCC2=O)cc1 (stereo not given),inactive
13,CC(=O)N1CCN(c2ccc(O)cc2)CC1,inactive
14,Cc1ccc(/C=N/n2c(-c3ccccc3)csc2=S)cc1,inactive
15,Cc1nc([N+](=O)[O-])cn1-c1ccc([N+](=O)[O-])cc1,inactive
16,CO[C@@]1(NC(=O)CSC[C@@H](N)C(=O)O)C(=O)N2C(C(=O)O)=C(CSc3nnnn3C)CS[C@@H]21,inactive
17,Brc1ccccc1-c1ccccc1,inactive
18,Cc1ccc2ccc(Cl)cc2n1,inactive
19,CC(C)=CCC/C(C)=C/CC/C(C)=C/C(=O)OCC(=O)[C@@]1(O)CC[C@H]2[C@@H]3CCC4=CC(=O)C=C[C@]4(C)[C@H]3[C@@H](O)C[C@@]21C,inactive
20,CN1Cc2cc(C(=O)N3CCC(C4CCNCC4)CC3)ccc2N[C@@H](CC(=O)O)C1=O,inactive

row,SMILES,Potency
1,CCOC(=O)[C@H](CCc1ccccc1)N[C@@H](C)C(=O)N(CC(=O)O)C1Cc2ccccc2C1,inactive
2,O=C(c1ccco1)N1CCNCC1,inactive
3,Cc1nc(N)nc(N)c1-c1ccc(Cl)c(Cl)c1,inactive
4,COC(=O)CCCCC(CCSS/C(CCO)=C(\C)N(C=O)Cc1cnc(C)nc1N)SC(C)=O (stereo not given),inactive
5,COc1ccccc1OCC1CNC(=O)O1 (stereo not given),inactive
6,Cc1ccccc1N1CCN(CCc2nnc3n2CCCC3)CC1,inactive
7,OCCCc1ccccc1,inactive
8,Cc1[nH]cnc1-c1ccc(Cl)cc1,inactive
9,C/C(=C(/OCCOc1ccc(Cl)cc1)c1ccc(Cl)cc1Cl)n1ccnc1,inactive
10,CC(=O)c1cc2ccccc2s1,inactive
11,CCCCCC1Nc2cc(C(F)(F)F)c(S(N)(=O)=O)cc2S(=O)(=O)N1 (stereo not given),inactive
12,CC(C)C(=O)OCc1cccc(OC(=O)[C@@H]2N3C(=O)[C@@H](NC(=O)Cc4ccccc4)[C@H]3SC2(C)C)c1,inactive
13,CC(C)OC(=O)c1cc2c(OCC(O)CNC(C)(C)C)cccc2[nH]1 (stereo not given),inactive
14,CC(Oc1c(Cl)cccc1Cl)C1=NCCN1 (stereo not given),inactive
15,Cc1cccc(OCC(O)CNC(C)(C)C)c1C (stereo not given),inactive
16,CCN1C(=O)c2ccccc2C1Nc1ccc(OCCN2CCCCC2)cc1 (stereo not given),inactive
17,Nc1nc(=O)n([C@@H]2O[C@H](CO)[C@@H](O)[C@@H]2F)cc1I,inactive
18,CCc1cccc2c(CCO)c[nH]c12,inactive
19,O=[N+]([O-])c1cncn1CCN1CCOCC1,inactive
20,O=C(O)[C@H](O)[C@@H](O)[C@H](O[C@@H]1O[C@H](CO)[C@H](O)[C@H](O)[C@H]1O)[C@H](O)CO,inactive
